Results from ChEMBL document CHEMBL3988442, “University of Dundee, Small-Polar-MMV Screening Library” (2021).

Molecular target: AMP-activated protein kinase, AMPK (Homo sapiens) (UniProt P54646+O43741+P54619+Q9UGJ0+Q9Y478+Q13131+Q9UGI9)
Assay: AMP-dependent Kinase enzyme assay. An in vitro enzyme assay that detects ADP turnover that is directly proportional to AMPK activity. This uses naive AMPK that is activated during the assay with MK-8722
Format: functional
Parameters: scale not given: direction of the effect not stated beside the values
Details: 30 µM

Compound	Percent Effect
CCN1CC(CN(C)c2cc(C)nc(N)n2)Oc2ccccc21 (stereo not given)	3.94%
CN1C[C@]2(CC[C@@H](C(=O)N3CCOCC3)CC2)Oc2ccccc2C1=O	11.1%
CN(C)C(=O)c1cncnc1-c1ccc(CNC(=O)C2CCCO2)cc1 (stereo not given)	-0.401%
Cn1ncc2c(N[C@@H]3C[C@@H]4CC[C@H]3C4)nc(-c3ccncc3)nc21	12.7%
CNC(=O)CCOC(=O)c1cccc(-n2ccc(C(F)(F)F)n2)c1	3.59%
CN(c1ncc(S(N)(=O)=O)s1)C1CCc2ccccc2C1 (stereo not given)	5.32%
COc1ccc(N2CCC(NC(=O)c3sccc3C)CC2)cc1	-1.46%
COc1ccccc1N1CCCC(NC(=O)Nc2cccnc2)C1 (stereo not given)	-1.53%
NC(=O)NC1(C(=O)N2CCc3c(Cl)cccc3C2)CCCCC1	-3.74%
COc1ccc(Cn2c(CCc3c(C)n[nH]c3C)n[nH]c2=O)cc1	-3.53%
Cn1ccc(C(=O)N2CCCC2c2cc(CO)[nH]n2)n1 (stereo not given)	20.7%
COc1ccccc1NC(=O)CCNC(=O)c1ccoc1	-6.87%
CCOC(=O)N(C)CC(=O)NCCc1coc(-c2ccc(C)cc2)n1	-1.7%
CSCCC1c2nc[nH]c2CCN1Cc1[nH]c2ccc(F)cc2c1C (stereo not given)	2.26%
CN(CCc1noc(C2CC2)n1)C(=O)CN1C(=O)COc2ccccc21	-1.86%
O=c1[nH]c2ccc(S(=O)(=O)N(CCO)Cc3ccncc3)cc2[nH]1	15.8%
CC(OCC1CC1)C(=O)Nc1cccc(C(=O)Nc2ccccn2)c1 (stereo not given)	23.1%
CS(=O)(=O)c1ccc(CN2C[C@H]3CC[C@@H]2CN(c2ncccn2)C3)cc1	9.64%
Cc1nc(C(NS(=O)(=O)N(C)C)c2ccccc2F)no1 (stereo not given)	-2.57%
Cc1ccccc1C(=O)NC(C)CN1CCOC1=O (stereo not given)	14.9%

Compound	Percent Effect
CN(Cc1noc(C2CC2)n1)C1CCN(CCn2cccn2)C1 (stereo not given)	5.76%
COc1c(C2CCCN2CC(=O)Nc2nccs2)c(C)nn1C (stereo not given)	7.38%
Cc1nccn1-c1nccnc1C1CCCN(C)C1 (stereo not given)	1.28%
CC1C(=O)NCCN1CCOc1ccc(C#N)cc1 (stereo not given)	3.66%
CS(=O)(=O)c1ccccc1N[C@@H]1c2ccccc2C[C@@H]1O	-13.1%
Cc1ccc(C)c(CN(CC(N)=O)C(C)C)c1	-8.2%
CNC(=O)c1cn2cc(-c3cccc(Cl)c3)n(CC3CC3)c(=O)c2n1	-3.37%
Cc1nnsc1CNC(=O)Nc1cccc(N2CCN(C)C2=O)c1	-11%
O=C(NCCc1ccccn1)N1CCOC(c2ccccc2Cl)C1 (stereo not given)	-1.2%
CCc1nnc(C(C)N2CCC(NC(=O)C3CCCCC3)CC2)o1 (stereo not given)	2.87%
Cc1c(CN2CCc3[nH]cnc3C2C2CC2)[nH]c2ccc(F)cc12 (stereo not given)	3.62%
Cc1cc(CN(C)c2nc(-c3ccco3)nc3c2CCN(C)CC3)on1	6.52%
Cc1nc2c(c(=O)[nH]1)CN(C(=O)CCC1CCCN(C)C1)C2 (stereo not given)	12%
CSCCC(NC(N)=O)C(=O)Nc1ccc(-n2cccn2)nc1 (stereo not given)	-9.12%
O=C(CC1CC1)N1C[C@@H](O)[C@H](N2CCN(c3ccccc3)CC2)C1	-9.15%
CCc1nccn1CC1CCCN1S(=O)(=O)N1CCCOCC1 (stereo not given)	15.2%
CC(C)[C@@H]1CN(C(=O)C2(c3ccccc3)CC2)C[C@H]1C(=O)O	-2.56%
CCN(C)S(=O)(=O)N1CCC(C(O)c2ccc(Cl)cc2)CC1 (stereo not given)	1.46%
Fc1ccc(COCC2CCN(Cc3ccccn3)CC2)cc1	1.48%
O=C(c1cnco1)N1CCC(Cc2cnc3ccccc3c2)CC1	18.4%
